# Screening data as filed in PubChem.
# Only a selection was taken, and hits are over-represented in it overall.
# Marburg entry inh = qHTS for inhibitors of binding or entry into cells for Marburg Virus; Potency, µM (doses to about 37.8 µM), for the others: at the top dose activity change, negative = inhibition, actives largely listed as inhibitors; Marburg virus pseudotyped entry inhibition, cell reporter; AID 540276, 2011; 300,000 tested, 1.8% active; calls by dose curve; tested in HEK293 cells; further: potency means the concentration at half of the fitted maximal effect; on the % scale 0 is the no-effect control and ±100 the full control effect
# AMA1-RON2 inh = qHTS for Inhibitors of AMA1-RON; Towards Development of Antimalarial Drug Lead: Primary Screen | Plasmodium falciparum AMA1 (3D7) - RON2 peptide interaction | AlphaScreen AMA1-biotinylated RON2 peptide binding | Potency, µM (doses to about 58.2 µM), without a hit: at the top dose activity change, negative = inhibition, hits mostly inhibitors | 360,000 tested, 0.2% active | AID 720542, 2013; active means well fitted inhibition curve with a large enough effect; inconclusive means small, poorly fitted or top-dose-only effect; inactive means no such curve, though single readings can be large or run the other way;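 further: potency means the concentration at half of the fitted maximal effect; 0% = vehicle wells and -100% = peptide control; nearly all actives have a fitted effect of over 45% in size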
#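 AMA1 (3D7) with his tag at 25 nM final met compounds first, then biotinylated RON2 peptide at 25 nM; detection used donor plus acceptor beads, 10 µg/mL apiece, read by AlphaScreen after 30 min at room temperature.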
# LASV entry inh = qHTS for Inhibitors of binding or entry into cells for Lassa Virus; 300,000 tested, 1.2% active; AID 540256, 2011; Potency, µM (top dose mostly 37.9 µM), inactives show top-dose activity change, negative = inhibition, hits mostly inhibitors; Lassa virus pseudotype entry inhibition, cell reporter; calls by dose curve; tested in HEK293 cells; further: potency means the concentration at half of the fitted maximal effect; on the % scale 0 is the no-effect control and ±100 the full control effect; nearly all actives have a fitted effect of over 50% in size
# Cycloheximide cs = Cycloheximide Counterscreen for Small Molecule Inhibitors of Shiga Toxin. AID 2314, 2010. max response, %. 300,000 tested, 12% active. cell reporter, cycloheximide protein synthesis inhibition counterscreen; in the data active means max response mostly above about 13%, no sharp cut-off; inactive means mostly below about 14%; further: read at 38.3 µM for the half of the compounds with a filed dose; 0% is about no effect
# Shiga toxin inh = A qHTS for Small Molecule Inhibitors of Shiga Toxin; Vero cells, Shiga toxin protein synthesis inhibition reporter; inhibition, % at 38.7 µM; 290,000 tested, 9.2% active; AID 2315, 2010; in the data active means inhibition mostly above about 28%, no sharp cut-off; inactive means mostly below about 43%; further: 0% is about no effect
# * marks the source's active call; other numbers are inactive results; u = inconclusive; x = no result shown; + = active, no number; [ ] = dose if it differs, or a comment.
SMILES,Marburg entry inh,AMA1-RON2 inh,LASV entry inh,Cycloheximide cs,Shiga toxin inh
COc1ccc(CC(=S)NCCc2ccccc2)cc1,x,0%,x,14*,x
CC(=O)Nc1ccc(SCc2csc(C)n2)cc1,1%[46.1 µM],-6%,8%,14,47*
O=C(/C=C/c1ccc(-c2cccc([N+](=O)[O-])c2)o1)N1CCOCC1,u,-18%,1%,31*,146*
CCN(C(=O)CSc1ncc(S(=O)(=O)c2ccc(C)c(Cl)c2)c(=O)[nH]1)c1cccc(C)c1,x,x,-8%[46.1 µM],x,x
O=Cc1ccc(-n2cncn2)cc1,u,-5%,-3%,-5,-8
CCNc1nc(N)c(C(=O)c2ccc(Cl)s2)s1,u,5%,u,44*,130*
Cc1cc2ccccc2n1CCNC(=O)c1ccc(Br)cc1,2%[46.1 µM],x,-13%[46.1 µM],x,x
Cc1cc(NC(=O)CCl)nn1C,7.9µM*,-1%,u,6,24
COCCNC(=O)C1CCN(C(=O)c2cc3sccc3n2Cc2ccc(Cl)cc2)CC1,7.9µM*,x,x,x,x
COc1ccc(C(=O)Nc2cc(C(C)=O)c(/C=C/N(C)C)oc2=O)cc1,2%,-2%,u,12,41
COC(=O)c1ccc(NC(=O)CCNS(=O)(=O)c2cccc3nsnc23)cc1,-5%[46.1 µM],x,11%[46.1 µM],x,x
O=S(=O)(Cc1ccccc1)Nc1ccc(F)cc1,u,-4%,3%[46.1 µM],-3,-8
Cc1c(C(=O)Nc2ccccn2)sc2nc3n(c(=O)c12)CCC3,x,-15%,x,43*,77*
COc1cc(NC(=O)C2CCN(C(=O)c3sc4nc[nH]c(=O)c4c3C)CC2)cc(OC)c1OC,x,x,19%[46.1 µM],x,x
CC1Oc2ccccc2C=C1/C=N\NC(=O)c1cccnc1 (centres undefined),2%,4%,-1%,20*,53*
COc1ccc2oc(=O)c(-c3nnc(N)s3)cc2c1,u,38%,1%,18*,45*
CC(C)Nc1ncnc2c1ncn2[C@H]1CN(Cc2ccc(F)cc2)C[C@@H](CO)O1,x,6%,x,x,x
CCCNC(=O)C1(C)CCCN(C(=O)c2ccc3snnc3c2)C1 (centres undefined),x,-3%,x,x,x
Cc1ccc(NC(=O)CCOc2ccccc2)cc1,x,9%,19%[46.1 µM],54*,62*
CCCCN(C)CCNC(=O)c1ccc2c(=O)n(CCc3ccccc3)c(=O)[nH]c2c1,-13%[46.1 µM],x,u,x,x
CN(c1ccccc1)S(=O)(=O)c1ccc(C(=O)Nc2ccncc2)cc1,1%,-4%,-6%[46.1 µM],x,x
CC(C)CON=C1C[C@@H](O)[C@@H](O)[C@@H]2[C@H]3C(=O)N(c4ccc(F)cc4F)C(=O)[C@@H]3CC[C@H]12,-10%[14.2 µM],x,x,x,x
O=C(Nc1ccccc1Cc1ccccc1)c1oc2ccccc2c1COc1ccccc1,u,-11%[2.32 µM],4%,-2,-4
COc1ccc(CC(=O)Nc2ccc3c(c2)CCC3)cc1OC,u,1%,11µM*,12,4
Cc1c(/C(O)=C2\C(=O)C(=O)N(CCN(C)C)C2c2ccccc2)cnn1-c1ccccc1 (centres undefined),6%[46.1 µM],-12%,12%[46.1 µM],50*,111*
SMILES,Marburg entry inh,AMA1-RON2 inh,LASV entry inh,Cycloheximide cs,Shiga toxin inh
C=C(C)CNC(=O)CCc1nnc(Cc2cccc(C(F)(F)F)c2)o1,u,-10%,13%[46.1 µM],44*,123*
CCC(=O)N1c2ccc(S(=O)(=O)CCC(=O)NCc3ccc(OC)cc3)cc2CC1C (centres undefined),5%[46.1 µM],x,-24%[46.1 µM],x,x
Cc1cc(OCC(=O)OCC(=O)N(C)C2CCS(=O)(=O)C2)ccc1Cl (centres undefined),17%,78%,u,x,x
CC(C)(C)OC(=O)[C@H]1[C@H](c2ccc([N+](=O)[O-])cc2)C2(C(=O)c3ccccc3C2=O)C2c3ccccc3C=NN21 (some centres undefined),u,-19%,-15%,12*,42
Cc1ccccc1C(=O)O/N=C(\N)c1ccccc1,u,9%,u,21*,28
O=C(CSc1nc2ccsc2c(=O)n1Cc1ccccc1)NCc1ccco1,-5%,-1%,-26%,47*,+
CCC(=O)N1CCCC(C(=O)c2ccc(-c3ccccc3)cc2)C1 (centres undefined),-4%,-1%,0%,13*,47
CCOC(=O)c1ccc(Nc2nc(=O)c3cccnc3s2)cc1,2.1µM*,-1%,-83%[14.3 µM],22*,22
CCOC(=O)c1ccc(-c2ccc(/C=N/NC(=O)CN(c3ccccc3Cl)S(C)(=O)=O)o2)cc1,u,-5%,-14%,14*,5
O=Cc1ccc(OCc2cccc(C(F)(F)F)c2)cc1O,u,13%,-4%[46.1 µM],12,11
FC(F)(F)c1nc(-c2cccs2)ncc1-c1nnnn1-c1ccc(Cl)cc1,u,-1%,16µM*,-2,3
Cc1cc(C)n2cc(-c3ccc(Cl)cc3)c(C(=O)O)c2n1,20%,-5%,-1%,22*,51*
COc1ccc(/C=C2\SC(=S)N(CCCC(=O)NNC(=O)c3ccccc3O)C2=O)cc1,u,23%,2.2µM*,1,-8
COc1ccc(-n2nc(C(=O)NCC(=O)N3CCOCC3)c3ccccc3c2=O)cc1Cl,26%[46.1 µM],-7%,u,-2,-10
CCOc1nc(-c2ccccc2)ccc1-c1noc(-c2cccnc2)n1,-2%[46.1 µM],2%,3%,x,x
CCCCSC(=O)Nc1ccccc1,22%[46.1 µM],-4%,-4%,31*,85*
CC(=O)Nc1cc2ccccc2oc1=O,1%[46.1 µM],-7%,0%,13,22
O=C(Cc1ccccc1F)Nc1nc(-c2ccc(F)cc2)cs1,u,-1%,4.5µM*,26*,64*
COc1ccc(-c2sc3cc4c(cc3c2C#Cc2ccc(N)cc2)OCO4)cc1,x,-6%,x,x,x
CCOc1ccc(NC(=O)CSc2oc(-c3ccco3)nc2S(=O)(=O)c2ccc(Cl)cc2)cc1,7%[46.1 µM],x,0%[46.1 µM],x,x
O=C(NCc1ccccc1F)C12CC3CC(CC(C3)C1)C2,6%[46.1 µM],13%,-30%,x,x
Fc1ccccc1Nc1nc2ccccc2o1,u,20%,u,45*,97*
Cc1ccc2nc(CSc3nc(C)ccc3C#N)[nH]c2c1,2.3µM*,16%,1µM*,17*,21
Cc1cccc(C)c1NC(=O)CSc1nnc(-c2ccco2)c(-c2ccco2)n1,u,-20%,u,2,14
COc1ccc(-c2noc(CSc3nnc(Cc4ccccc4)n3-c3ccc(Cl)cc3)n2)cc1,u,-13%,4.1µM*,-1,-7
Cc1ccc(NC(=O)CSc2nc3c(oc4ccccc43)c(=O)n2-c2ccc(F)cc2)c(C)c1,-29%[46.1 µM],x,x,x,x
CC(=NNC(=O)c1ccncc1)c1ccc2ccccc2c1O,7.9µM*,79%,5µM*,x,x
CC(=O)OCC(=O)C1CCC2C3CCC4=CC(=O)C=CC4(C)C3CCC12C (centres undefined),4%,-9%,1%,x,x
Cc1nc(C(F)(F)F)ccc1C(=O)N1CCC(C)(C(=O)O)C1 (centres undefined),x,-11%,x,x,x
COc1ccc(/C=N/NC(=O)c2[nH]ncc2Br)c(OC)c1,15%,10%,u,38*,68*
